# Data taken from PubChem BioAssay AID687021 (Broad Institute, 2013).
# A number with no mark means an inactive call. Activity calls are given as the source filed them.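 How the source made its calls: active means compounds lowering luciferase light whose fitted half-effect concentration is at most twice the top tested dose; inconclusive means flat curve with 30 to 70% inhibition, or poor fit; inactive means the rest.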
# Assay: luciferase signal loss, tTA control fusion, HeLa F-luc tTA cells, dry powder, counter-screen for HIV Env fusion inhibitor project, dose response (AID 687021)
# Details: luciferase luminescence counterscreen; series mostly up to 35 µM; activity change, negative = inhibition: at the top concentration
Structure (SMILES),"activity change, negative = inhibition [%]",outcome
CCCC#Cc1ccc2c(c1)O[C@@H](CN(C)S(=O)(=O)c1cccc(F)c1)[C@@H](C)CN([C@H](C)CO)S2(=O)=O,30.7,–
Cc1noc(C)c1S(=O)(=O)Nc1cccc2c1O[C@H](CN(C)Cc1ccc(C(F)(F)F)cc1)[C@@H](C)CN([C@H](C)CO)C2=O,57.2,–
CCOc1ccc(S(=O)(=O)NCc2ccccn2)cc1,54.6,–
Cc1ccc2c(CN3CCN(S(=O)(=O)c4ccc5c(c4)OCCO5)CC3)cc(=O)oc2c1C,6.7,–
CCOc1ccc(S(=O)(=O)NCc2ccccc2)cc1,8.56,–
COc1ccc2c(c1)[nH]c1c(N3CCN(Cc4ccc5c(c4)OCO5)CC3)ncnc12,–,inactive
CCOc1ccc(S(=O)(=O)NCc2ccncc2)cc1Cl,43.3,–
CCCn1nc(C(=O)Nc2ccc3nc(N4CCOCC4)sc3c2)ccc1=O,2.85,–
Cc1noc(C)c1S(=O)(=O)Nc1cccc2c1O[C@@H](CN(C)Cc1ccc(C(F)(F)F)cc1)[C@@H](C)CN([C@@H](C)CO)C2=O,110,–
COc1ccc(S(=O)(=O)NCc2ccncc2)cc1OC,–,inactive
CCOc1ccc(S(=O)(=O)NC(C)c2ccncc2)cc1 (stereo not given),40.5,–
Cc1ccc(-c2nnc3ccc4c(C(F)(F)F)cc(C(F)(F)F)nc4n23)cc1,19.6,–
O=C(CCCn1c(=S)[nH]c2cc3c(cc2c1=O)OCO3)N1CCN(c2ccc(Cl)cc2)CC1,–,inactive
Cc1ccc(S(=O)(=O)N(C)C[C@@H]2Oc3ccc(NS(=O)(=O)c4c(C)noc4C)cc3CC(=O)N([C@H](C)CO)C[C@@H]2C)cc1,54.9,–
Cn1c(C(=O)N2CCN(c3nc4ccccc4s3)CC2)cc2sccc21,67.4,–
